We go through 40 sequences from the OligoGym collection.
Note: reference of the scale not given here.

The first test deals with ZNF250. Description: pooled miR-30 sensor sort-seq; sequence = guide strand. The note with it: shRNA.
TACACTGCACACATAGGGCTTC came in with a sensor-assay potency score (higher = more potent) of -0.55.
With TTGTCTGAGTAGTCACTCCACA, the sensor-assay potency score (higher = more potent) is -0.51.
In turn, TGTATTTTGACTCTCTCCCTTG came in with a sensor-assay potency score (higher = more potent) of -0.459.
As for TTACTAAGGACTGAGCTCTGGC, the sensor-assay potency score (higher = more potent) came to 0.163.

For the next test, the target named is ZNF259. The test is described as above. Conditions: shRNA.
Sequence TTGTAGTGTGTGATCACCAGGG showed a sensor-assay potency score (higher = more potent) of 0.392.
TTTTCCACAAAACTGTTCCCTG: the sensor-assay potency score (higher = more potent) is -0.697.
Sequence TTGTACTAGCTTCATGTTGGTC registered a sensor-assay potency score (higher = more potent) of -0.732.
Still for that read-out and setting: with TTCATTTCTGAGATCTTCCTCT the figure was 0.123.
TTCGATGATCTGGTCCATCTTC showed a sensor-assay potency score (higher = more potent) of -0.231.
Turning to TTCAGTTTGACAATGAACTCAT, the sensor-assay potency score (higher = more potent) was 0.875.
With TAAACTCCTGTAGTCTCTCCGT, the sensor-assay potency score (higher = more potent) was -0.469.
The sequence TTCTGAGATCTTCCTCTTCTGG had a sensor-assay potency score (higher = more potent) of -1.55.
Turning to TTGCAGTAACAGTTCATGCATA, the sensor-assay potency score (higher = more potent) is -0.757.
Still for that read-out and setting: with TCAGTCTTCACCACTTCTCTGT the figure was 0.0434; with TCACACTTGCATCACAAGCTGT, -0.681.
TAACACAATAGGCTCACACTTG yielded a sensor-assay potency score (higher = more potent) of -0.434.

A further test deals with ZNF263. Described as above. Conditions: shRNA.
In turn, TTTTATGCCAATCCTCTGCTGC yielded a sensor-assay potency score (higher = more potent) of 0.0855.
On to TGAAGCTCGGTGACTCTCGTGC, for which the sensor-assay potency score (higher = more potent) was 0.166.
In the case of TTATAGGGTCTCTCTCCCGTAT, the sensor-assay potency score (higher = more potent) was -0.848.
In the case of TACACAGTCTTTCAGCTGCATG, the sensor-assay potency score (higher = more potent) was -1.42.
As for TTTGGCTGCAGTTCCTTCGGTC, the sensor-assay potency score (higher = more potent) was 0.0507.
As to TTCAGTGCAGTCCACACCCATA, the sensor-assay potency score (higher = more potent) was -1.37.
Sequence TTATCAGACACCTACTTCCTCT gave a sensor-assay potency score (higher = more potent) of -0.271.
Still for that read-out and setting: with TTGAAGCTCGGTGACTCTCGTG the figure was -0.044; with TTTCAGTGCAGTCCACACCCAT, -0.797; with TAAGGTAAACTGGACAGTCAGG, -0.825.

A further test has as its target ZNF300. The description is as above. Conditions: shRNA.
TTAGTCTTAACATCTAATGCTT registered a sensor-assay potency score (higher = more potent) of -0.171.
Still for that read-out and setting: with TTACTGAATCTGATCAACCTAT the figure was -0.267; with TTTTTTTCTTGAATTGCTCTTA, 0.496; with TAAAACAAGGTCTGACTTCTGA, -0.123.
With TTCCACATTCAGAACAATCATA, the sensor-assay potency score (higher = more potent) is -0.99.
TTCTGTATGCTTAACTTGCTGT: the sensor-assay potency score (higher = more potent) is -0.0649.
The same measure, in the same setting: with TTGCTCTTATAACAACTCGGTA the figure was -1.42.
In the case of ATGAGTTCTGTCTTCCTGCTGA, the sensor-assay potency score (higher = more potent) turned out to be 0.161.
Regarding TAGTCTTAACATCTAATGCTTC, the sensor-assay potency score (higher = more potent) was -0.419.
As to TGAGTTGTGACTTCTTAGCAAA, the sensor-assay potency score (higher = more potent) was -1.22.

For another test, the target named is ZNF322A. The description is as above. Conditions: shRNA.
On to TAAGACAGGAGCTTCTACCAAA, for which the sensor-assay potency score (higher = more potent) is -0.88.
The same measure, in the same setting: with TTTTTCACCAATGTGTACTGTC the figure was 0.583.
Take TTCACCAATGTGTACTGTCTGA: the sensor-assay potency score (higher = more potent) was -0.693.
TATGAGTCAACTAACTATGAGA had a sensor-assay potency score (higher = more potent) of -0.783.
